Values without a mark were called inactive. Calls of active or inactive are those of the source. Rule as the data show it: active = fold change permeability below about 0.7 or above about 1.3; inactive = in between.
Assay: modulators of brain endothelial barrier permeability, primary screen, cell-based, FITC-avidin fluorescence, HTS (AID 1963498); also: test concentration not given here
Details: actives lie on both sides

Row | Structure (SMILES) | fold change permeability
1 | CCN(C)C(=O)Oc1cccc([C@H](C)N(C)C)c1 | 1
2 | Cc1cc(Cl)ccc1OCCCC(=O)NO | 1
3 | COC(=O)C1=CO[C@@H](O)[C@@H]2C(CO)=CC[C@H]12 | 1.1 (active)
4 | COc1ccc2c(c1OC)C(=O)O[C@@H]2[C@H]1c2c(cc3c(c2OC)OCO3)CCN1C | 1
5 | CC(=O)C(C)=O | 1.1
6 | N#Cc1c(N2CCCC2)nc(N)c2c(N)nc(N3CCCC3)cc12 | 1.8 (active)
7 | CCN(Cc1cccnc1)C(=O)CN(c1ccc(OC)nc1)S(=O)(=O)c1ccccc1C | 1.9 (active)
8 | CC(=O)Oc1ccccc1C(=O)O | 1
9 | CCCCCCCCCCCCCCSCC(=O)O | 1.6 (active)
10 | CCN1CCc2nc(N)oc2CC1 | 1.1
11 | CNc1cc(NS(=O)(=O)c2ccc(N)cc2)nc(NC)n1 | 0.7 (active)
12 | CC(=O)[C@]1(O)Cc2c(O)c3c(c(O)c2[C@@H](O[C@H]2C[C@H](N)[C@H](O)[C@H](C)O2)C1)C(=O)c1ccccc1C3=O | 3.4 (active)
13 | CC(C)(C)c1ccc(S(=O)(=O)/C=C/C#N)cc1 | 1.2
14 | COc1ccccc1N1CCN(CCCNc2c(C)c(=O)n(C)c(=O)n2C)CC1 | 1.5 (active)
15 | NC1(C(=O)O)CC1 | 0.9
16 | CCSC(=N)N | 1.1
17 | N[C@@H](C(=O)N[C@@H]1C(=O)N2C(C(=O)O)=C(Cl)CS[C@H]12)c1ccccc1 | 0.9
18 | CNCCCC1c2ccccc2C=Cc2ccccc21 | 1.1
19 | N[C@@H](CC(=O)N1CCN(C(c2ccc(F)cc2)c2ccc(F)cc2)CC1)C(=O)N1Cc2ccccc2C1 | 1.1
